Test system: T1, YANK1
T1 construct: gene STK32A
Conditions: concentration: 1 μM,replicates: in singlicate; n = 1
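Also: KINOMEscan kinase panel screen.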

| Structure (SMILES) | %Inh |
| --- | --- |
| Cc1n[nH]c2ccc(-c3cc(OC[C@@H](N)Cc4ccccc4)cnc3-c3ccoc3)cc12.O=C(O)C(F)(F)F.O=C(O)C(F)(F)F [GSK507358] | 72% |
| Cl.Oc1cc(-c2nc(-c3ccccc3)[nH]c2-c2ccncc2)ccc1Cl [SB-386023] | 0% |
| CCn1c(-c2nonc2N)nc2c(C#CC(C)(C)O)nc(OCCN)cc21.Cl.Cl [GSK902056] | 12% |
| CCN(CC)CCOc1ccc(Nc2ncc3cc(-c4c(Cl)cccc4Cl)c(=O)n(C)c3n2)cc1 [SB-601273] | 95.1% |
| CC(C)Nc1cc(-c2ccc3c(N)n[nH]c3c2)nc(N)n1 [GSK2221681] | 37% |
| C=CC(=O)Nc1cc2c(Nc3ccc(F)c(Cl)c3)ncnc2cc1OCCCN1CCOCC1 [GW781483] | 17% |
| C[C@@H](Oc1cc(-c2cnn(C3CCNCC3)c2)cnc1N)c1c(Cl)ccc(F)c1Cl | 6% |
| CN(C)CCOc1ccc(-c2cc(-c3c[nH]nc3-c3ccccn3)ccn2)cc1 [GW835314] | 89% |
| Cc1cc(C(=O)Nc2ccc(Oc3ccc4nc(NC(=O)C5CC5)cn4n3)cc2)nn1-c1ccccc1 | 0% |
| Cl.Cl.Nc1nc(-c2ccc3c(N)n[nH]c3c2)cc(N2CCCC(NC(=O)c3ccccc3)C2)n1 (stereo not shown) [GSK2286775] | 0% |
| COc1ccc(C[C@@H](CN)NC(=O)c2cc(Br)c(-c3ccnc4[nH]ccc34)s2)cc1.Cl.Cl [GSK1389063] | 71% |
| Cc1cc2cn[nH]c2cc1-c1cccc2c(N)c(C(N)=O)nnc12 | 26% |
| Cl.Cl.NC[C@H](CC1CCCCC1)NC(=O)c1cc(Br)c(-c2ccnc3[nH]ccc23)s1 [GSK1581427] | 42% |
| Cl.Cl.NC[C@H](Cc1ccc(C(F)(F)F)cc1)NC(=O)c1cc(Br)c(-c2ccnc3[nH]ccc23)s1 [GSK1487252] | 56% |
| Cc1occc1-c1nc(N)c(OC[C@@H](N)Cc2c[nH]c3ccccc23)cc1-c1cc2c(C)n[nH]c2cn1 [GSK1660450] | 96.6% |
| CN(C)CC(O)COc1ccc(Nc2nccc(-c3cnn4nc(N5CCOCC5)ccc34)n2)cc1 (stereo not shown) [GW767488] | 29% |
| CC(C)N1C(=O)Cc2cc(Nc3ncc(C(F)(F)F)c(NCc4cccc(S(C)(=O)=O)c4)n3)ccc21 | 6% |
| CNC(=O)c1ccccc1Sc1ccc2c(/C=C/c3ccccn3)n[nH]c2c1 | 19% |
| NC(=O)c1cc(-c2ccccc2)cc2c(C3CCNCC3)c[nH]c12 [GSK301362] | 4% |
| C[C@H]1Oc2cc(cnc2N)-c2c(nn(C)c2C#N)CN(C)C(=O)c2ccc(F)cc21 | 0% |
| Cc1ccc2c(-c3ccncc3)c(-c3ccc(F)cc3)nn2c1.Cl [GW461484] | 31% |
| CCN(CC)CCCCNc1ncc2cc(-c3c(Cl)cccc3Cl)c(NC(=O)NC(C)(C)C)nc2n1 | 53% |
| O=C(NCCCN1CCOC1=O)c1cnc(NCc2cc(Cl)ccc2Cl)nc1NC1CCCC1 | 0% |
| Nc1nc(Nc2ccccc2)cc(-c2ccc3c(N)n[nH]c3c2)n1 [GSK2225749] | 15% |
| Cc1ccc(-n2nc(C(C)(C)C)cc2NC(=O)Nc2ccc(OCCN3CCOCC3)c3ccccc23)cc1 [GW839464] | 0% |
| O=C(NCCNc1ccnc(NCc2ccc(F)cc2)n1)c1cc2ccccc2s1 [GSK1379944] | 19% |

Test system: T2, YANK2
T2 construct: gene STK32B
Conditions: concentration: 1 μM,replicates: in singlicate; n = 1

| Structure (SMILES) | %Inh |
| --- | --- |
| Cc1n[nH]c2ccc(-c3cc(OC[C@@H](N)Cc4ccccc4)cnc3-c3ccoc3)cc12.O=C(O)C(F)(F)F.O=C(O)C(F)(F)F [GSK507358] | 90.5% |
| Cl.Oc1cc(-c2nc(-c3ccccc3)[nH]c2-c2ccncc2)ccc1Cl [SB-386023] | 26% |
| CCn1c(-c2nonc2N)nc2c(C#CC(C)(C)O)nc(OCCN)cc21.Cl.Cl [GSK902056] | 0% |
| CC(C)Nc1cc(-c2ccc3c(N)n[nH]c3c2)nc(N)n1 [GSK2221681] | 0% |
| C=CC(=O)Nc1cc2c(Nc3ccc(F)c(Cl)c3)ncnc2cc1OCCCN1CCOCC1 [GW781483] | 0% |
| C[C@@H](Oc1cc(-c2cnn(C3CCNCC3)c2)cnc1N)c1c(Cl)ccc(F)c1Cl | 0% |
| CN(C)CCOc1ccc(-c2cc(-c3c[nH]nc3-c3ccccn3)ccn2)cc1 [GW835314] | 0% |
| Cc1cc(C(=O)Nc2ccc(Oc3ccc4nc(NC(=O)C5CC5)cn4n3)cc2)nn1-c1ccccc1 | 3% |
| Cl.Cl.Nc1nc(-c2ccc3c(N)n[nH]c3c2)cc(N2CCCC(NC(=O)c3ccccc3)C2)n1 (stereo not shown) [GSK2286775] | 0% |
| COc1ccc(C[C@@H](CN)NC(=O)c2cc(Br)c(-c3ccnc4[nH]ccc34)s2)cc1.Cl.Cl [GSK1389063] | 46% |
| Cc1cc2cn[nH]c2cc1-c1cccc2c(N)c(C(N)=O)nnc12 | 0% |
| Cl.Cl.NC[C@H](CC1CCCCC1)NC(=O)c1cc(Br)c(-c2ccnc3[nH]ccc23)s1 [GSK1581427] | 0% |
| Cl.Cl.NC[C@H](Cc1ccc(C(F)(F)F)cc1)NC(=O)c1cc(Br)c(-c2ccnc3[nH]ccc23)s1 [GSK1487252] | 69% |
| Cc1occc1-c1nc(N)c(OC[C@@H](N)Cc2c[nH]c3ccccc23)cc1-c1cc2c(C)n[nH]c2cn1 [GSK1660450] | 95.2% |
| C[C@@H]1CCN(C(=O)CC#N)C[C@@H]1N(C)c1ncnc2[nH]ccc12 | 0% |
| CN(C)CC(O)COc1ccc(Nc2nccc(-c3cnn4nc(N5CCOCC5)ccc34)n2)cc1 (stereo not shown) [GW767488] | 0% |
| CC(C)N1C(=O)Cc2cc(Nc3ncc(C(F)(F)F)c(NCc4cccc(S(C)(=O)=O)c4)n3)ccc21 | 0% |
| CNC(=O)c1ccccc1Sc1ccc2c(/C=C/c3ccccn3)n[nH]c2c1 | 0% |
| NC(=O)c1cc(-c2ccccc2)cc2c(C3CCNCC3)c[nH]c12 [GSK301362] | 0% |
| C[C@H]1Oc2cc(cnc2N)-c2c(nn(C)c2C#N)CN(C)C(=O)c2ccc(F)cc21 | 12% |
| Cc1ccc2c(-c3ccncc3)c(-c3ccc(F)cc3)nn2c1.Cl [GW461484] | 15% |
| CCN(CC)CCCCNc1ncc2cc(-c3c(Cl)cccc3Cl)c(NC(=O)NC(C)(C)C)nc2n1 | 32% |
| O=C(NCCCN1CCOC1=O)c1cnc(NCc2cc(Cl)ccc2Cl)nc1NC1CCCC1 | 0% |
| Nc1nc(Nc2ccccc2)cc(-c2ccc3c(N)n[nH]c3c2)n1 [GSK2225749] | 0% |
| Cc1ccc(-n2nc(C(C)(C)C)cc2NC(=O)Nc2ccc(OCCN3CCOCC3)c3ccccc23)cc1 [GW839464] | 0% |
| O=C(NCCNc1ccnc(NCc2ccc(F)cc2)n1)c1cc2ccccc2s1 [GSK1379944] | 0% |
